Pf Dd2 growth = qHTS Primary assay for Inhibitors of Plasmodium falciparum Dd2 growth in vitro. AID 1347417, 2020. P. falciparum Dd2 growth, SYBR Green, 72 h. Potency, µM (top dose mostly 28.9 µM), for inactives: at the highest dose activity, negative = inhibition, most hits filed as inhibitors. 4.3% of 120,000 active; active = well fitted inhibition curve with a large enough effect;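 also: plate controls were DMSO vehicle for no effect and reference drug for full effect; nearly all actives have a fitted effect of over 65% in size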
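Infected erythrocytes (Dd2, 0.3% parasitemia, 2.5% hematocrit final) are added to compound in RPMI-1640/Albumax II medium, grown 72 h at 37C in low oxygen, then lysed with saponin/Triton-X containing SYBR Green and read by fluorescence.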
Active calls of the source: *; i = inactive; [ ] = remark or other dose. Shown is part of a subset that was picked to be rich in hits. Potency is read from the fitted curve at half-maximal effect.

SMILES	Pf Dd2 growth
Cc1ccc(C)c(CN2C(=O)c3ccccc3S(=O)c3ccc(C(=O)NCc4ccccc4Cl)cc32)c1 (stereo not drawn)	-7.3%
CCCCc1ccc(-n2cc(CN3CCN(C(C)=O)CC(O)C3)cn2)cc1 (stereo not drawn)	7.1%
COCCN1CCC2(CCC1=O)CN(CCC(=O)N1CCCC1)CCN2C (stereo not drawn)	-2.2%
O=C(NC1CCCC1)C1c2ccccc2C(=O)N(Cc2ccccc2)C12CCCC2 (stereo not drawn)	-25.9%
C=CCN(C)C(=O)C[C@@H]1c2nc(NC(=O)c3ccc(OC)cc3)sc2C[C@@H]2[C@](C)(CO)[C@H](O)CC[C@]21C	-6.1%
CCCc1ncncc1C(=O)N1C[C@@H](C)[C@](O)(C2CC2)C1	-1.0%
CN(C)c1nccnc1OC1CCN(C(=O)CCCc2ccccc2)C1 (stereo not drawn)	-23.5%
CCc1ccc(C2C(C(=O)Nc3ccccc3OC)=C(C)Nc3c(C(=O)Nc4ccc(C)cc4)cnn32)cc1 (stereo not drawn)	11.2µM*
CN1C(=O)c2ccccc2Sc2ccc(NC(=O)COc3ccc(F)cc3)cc21	-0.2%
CCOc1ccc(NCc2cccn2-c2nnc(N3CCC(C(=O)NCCc4ccc(OC)c(OC)c4)CC3)s2)cc1	7.08µM*
CSc1ccc(-c2nc(CN3CCOC(CCO)C3)c(C)o2)cc1 (stereo not drawn)	-10.0%
CC(C)(C)CC(=O)Nc1nc2c(s1)C[C@@H]1[C@](C)(CO)[C@H](O)CC[C@@]1(C)[C@@H]2CC(=O)NCc1ccccc1	i
Cc1nc2c(c(-c3ccc(O)cc3)n1)CN(Cc1ccccn1)CC2	5.9%[44.1 µM]
C=CCN1CC2(CCC1=O)CCN(C(=O)C(C)n1cc(C)cn1)CC2 (stereo not drawn)	-1.8%
CCN1CCN(C(c2ccccc2Cl)c2c(O)cc(C)n(Cc3ccco3)c2=O)CC1 (stereo not drawn)	10.0%
CC(C)NC(=O)c1nc(-c2cc(Cl)cc(Cl)c2)c2ccccn12	-14.4%
Cc1cccc(CN2CCCC(O)(CN3CCOCC3)C2=O)c1 (stereo not drawn)	-12.0%
CN(C)Cc1ccc(-c2cc3c(ccn3Cc3ccncc3)c(N3CCOCC3)n2)cc1	11.2µM*
Nc1c(C(=O)Nc2ccc(OC(F)(F)F)cc2)sc2nc3c(cc12)N1CCC3CC1	11.2µM*
CCN(CC)c1cc(C)c2cc(NC(=O)c3cccc(F)c3)ccc2n1	-6.2%
Cc1ccc(-c2cn3c(n2)N(C(=O)c2cnn4cccnc24)CCC3)cc1	-6.4%
Cc1nn(C)c(C)c1S(=O)(=O)N1CCCCCCn2c(nnc2-c2ccc(F)cc2)CC1	i
COc1ccc(NC(=O)C2CCN(c3cc(C(F)(F)F)ncn3)CC2)cc1OC	11.2µM*
CC(C)CNC(=O)N1CCC2(CC1)CC(N(C(=O)c1ccccc1)C1CC1)CCO2 (stereo not drawn)	i
COCCN1CCCN(C(=O)c2ccoc2)c2ccccc21	-23.9%
SMILES	Pf Dd2 growth
CN1CC(=O)N(c2cccc(F)c2)Cc2c1ncnc2N1CCC(F)CC1	-0.2%
O=C(CN1CCOCC1)N1CCC(N2C(=O)C3(CCCCC3)C2c2ccccc2)CC1 (stereo not drawn)	i
C[C@@H]1CN(C(=O)CC2CCCC2)C[C@@]1(O)C1CC1	0.3%
CCOCC(=O)N1C[C@@H](Oc2ccccc2)C[C@H]1C(=O)NCCOC	-18.8%
CCCC(=O)NCC(c1ccc2c(c1)OCO2)N1CCN(c2ccccc2)CC1 (stereo not drawn)	-0.4%
O=C(Cn1nc2n(c1=O)CCCC2)Nc1ccc(F)cc1	3.8%
CNC1CCc2nn(C)c(=O)n2CC1 (stereo not drawn)	21.0%
O=C(c1cc(F)ccc1F)N1CCC(Cc2nc(-c3cnccn3)no2)CC1	-11.1%
CCc1ccc2c(c1)NC(c1cccs1)=NC(c1ccc(F)cc1)=N2	-7.0%
Cc1noc(C)c1-c1cc2c(cc(-c3ccccc3)n2C)c(N2CCOCC2)n1	-23.3%[44.1 µM]
COc1ccc(CN2Cc3[nH]cnc3C[C@H]2c2nc(-c3ccc(C(F)(F)F)cc3)no2)cc1	-8.9%
CCN(CC)CCNC(=O)Nc1ccc2c(c1)N(Cc1ccccc1)C(=O)c1ccccc1S2	3.98µM*
COc1cccc(CN2C[C@@H](CO)[C@H](c3ccccn3)C2)c1OC	-27.0%
O=C(c1cc(Cl)ccc1F)N1CCC[C@H]1c1nc(-c2ccccc2)no1	-4.7%
CCC(NCc1c(C(=O)N2CCCCCC2)nc2cc(C)ccn12)c1ccc(C)cc1 (stereo not drawn)	10µM*
O=C(NC1CCc2nnc(C3CC3)n2CC1)c1ccoc1 (stereo not drawn)	i
COc1ccc(F)cc1S(=O)(=O)N1CCCN(C(=O)C2CC2)c2ccccc21	-15.8%
c1cncc(Nc2cc3c(cn2)CN(Cc2ccsc2)CCN3)c1	8.91µM*
Cc1cn2nc(C(=O)NCCCc3ccccc3)cc2c(=O)[nH]1	7.94µM*
CCN1C(=O)C2CC3(CCN(C(=O)c4cnc(C)cn4)CC3)CN2C1=O (stereo not drawn)	10.2%
COc1cccc(C(=O)c2cn(CC(=O)NCCc3ccccc3)c3nc(C)ccc3c2=O)c1	i
C[S+](=O)([O-])N1CC2(Cc3ccccc31)CN(C(=O)C1CCCC1)C2	-5.6%[44.1 µM]
Cc1ccc(NC(=O)Cn2c(N3CCC(C)CC3)nc(C)cc2=O)c(C)c1	i
CN1CC(=O)N(c2ccccc2)Cc2c(NCc3cccc(C(F)(F)F)c3)ncnc21	-7.4%
CS(=O)(=O)N1CCC2(CC1)CC(c1ccccc1)C(=O)N(C1CC1)C2 (stereo not drawn)	-13.4%
SMILES	Pf Dd2 growth
O=C(NCc1ccc(F)cc1)c1cc(C2CC2)nc2onc(C3CCCN3)c12 (stereo not drawn)	-12.1%
CCCCNC(=O)CN1C(=O)COc2ccc(S(=O)(=O)N3CCCC3)cc21	32.3%
N#Cc1cccc(C(=O)N2CCC3(CC2)CN(C2CCC2)CC3CO)c1 (stereo not drawn)	-9.9%
CO[C@H]1C(=O)N(C(C)C)[C@H]1C1CCN(S(=O)(=O)Cc2ccccc2)CC1	7.2%
Cc1cn2nc(C(=O)NCc3cc(F)cc(F)c3)cc2c(=O)[nH]1	9.9%
O=C(Nc1cccc(F)c1)[C@@H]1C[C@@H](c2ccc(F)cc2)N([S+](=O)([O-])c2cccnc2)C1	i
CCn1c(=O)c2c(cc(C)n2C)n(CC(=O)Nc2c(C)cccc2C)c1=O	15.3%
O=C1c2cnc(-c3ccccc3)nc2OCCN1Cc1ccccc1	i
CCCNC(=O)Cc1csc2nc(C)c(-c3cc(C)n(-c4ccc(C)cc4)n3)c(=O)n12	i
O=C(NC1CCCCC1)N1Cc2[nH]cnc2C[C@H]1c1nc(-c2ccncc2)no1	12.6µM*
Cc1oc2ccc(O)c(CN(C)Cc3ccccc3)c2c1C(=O)Nc1ccccc1	1.12µM*
Cc1ccc(-n2ncc3c(N4CCN(c5ccccc5)CC4)ncnc32)cc1C	61.0%
CCS(=O)(=O)N1CCC2(CCC(=O)N(CC3CC3)CC2)CC1	-6.9%
COc1cccc(NC(=O)C2CCCN(Cc3cccnc3)CCC(=O)NCC2)c1 (stereo not drawn)	-19.8%
COc1ccc(CN2CC3(CCN(C(=O)c4cn[nH]c4-c4ccc(F)cc4)CC3)C2=O)cc1	-2.0%
COc1ccccc1CNC(=O)[C@@H]1Cc2cn(C)c3cccc(c23)[C@H](CC(C)C)N1	-13.3%[44.1 µM]
O=C(NCC(c1cccnc1)N1CCN(Cc2ccccc2)CC1)C(=O)Nc1ccc(Cl)cc1 (stereo not drawn)	14.1µM*
CC(C)NC(=O)Cc1csc2nc(-c3ccccc3)cn12	39.7%
O=C(Cc1c[nH]c2ncc(-c3ccccc3)cc12)Nc1cccnc1	-29.0%[44.1 µM]
